Screens deposited in PubChem by several laboratories.
Shown are actives, neighbours in structure and some others; about 1.8% of the full set was active somewhere.
IEC-6 cytotox: kills IEC-6 intestinal cells in KLF5 counter-screen. 0.78% of 290,000 active. IEC-6 cytotoxicity, luminescence viability. AID 1825. inhibition, % at 5 µM; in the data active means inhibition above about 22%;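 further: 0% = plate median of test compound wells and 100% = cytotoxic reference compound wells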
BaF3 tox: counter-screen for JAK2V617F inhibitors: parental Ba/F3 viability inhibitors; CellTiter-Glo ATP luminescence; inhibition, % at 5.6 µM; 1.1% of 220,000 active;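 active means inhibition above a per-campaign cutoff, the mean inhibition of all tested compounds plus 3 SD, cut at about 27% in these data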;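 further: 0% = DMSO wells and 100% = JAK Inhibitor I control wells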
Ba/F3 V617F tox: loss of viability in JAK2V617F-driven Ba/F3 cells; Ba/F3 EpoR-JAK2V617F viability, ATP luminescence; inhibition, % at 5.6 µM; 1.1% of 220,000 active; AID 1446;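 active means inhibition above the campaign mean plus 3 SD over all tested compounds, cut at about 24% in these data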;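 further: cytokine-independent growth of Ba/F3 cells driven by EpoR plus mutant JAK2; 0% = DMSO-treated cells and 100% = JAK inhibitor I control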
KLF5 inhibitor: suppresses KLF5 promoter-driven expression. DLD-1 KLF5 promoter-luciferase reporter, luminescence. inhibition, % at 5 µM. 0.23% of 290,000 active. AID 1700;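 active means inhibition above a per-plate limit of that plate's mean compound inhibition plus 3 SD, cut at about 60% in these data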;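 further: 0% = DMSO wells and 100% = LY294002 at 200 µM; higher means less KLF5 promoter-driven luciferase light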
APP 5UTR inh: APP translation inhibition | SH-SY5Y APP 5'UTR-luciferase reporter, luminescence | inhibition, % at 2 µM | 0.82% of 190,000 active | AID 1285;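 active means inhibition above a set limit, derived from the sample mean plus 3 SD, cut at about 45% in these data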
An asterisk follows results filed as active; · = not tested or not shown.

SMILES | IEC-6 cytotox | BaF3 tox | Ba/F3 V617F tox | KLF5 inhibitor | APP 5UTR inh
Brc1ccc(N/N=C(/N=Nc2nn[nH]n2)c2ccccc2)cc1 | 10 | 8 | 11 | 43 | 58*
CCN(CC)c1ccc2cc(-c3nc4ccccc4[nH]3)c(=O)oc2c1 | 5 | 2 | -1 | -117 | -185
CC(=O)c1coc2c1cc(O)c1ccccc12 | 0 | 2 | -4 | -72 | -30
Cc1ccc(N=Nc2ccc(O)c3ncccc23)cc1 | 1 | 11 | 2 | 5 | 78*
CCCc1c(CC)c(=N)c2ccccc2n1C | 6 | 65* | 71* | -9 | -2
CC(C)c1ccc(/C=N/NC(=O)c2ccccc2Cl)cc1 | 21 | 5 | 23 | -9 | 61*
CC1(C)CC(=O)C2=C(C1)OC1=C(C2)C(=O)CC(C)(C)C1 | 0 | 3 | 0 | 2 | -4
Cc1cc2oc(=O)cc(Cn3ncc(Cl)c(Cl)c3=O)c2cc1Cl | -5 | 3 | 1 | -22 | 88*
COc1ccc(C2CC(C(F)(F)F)n3nc(C(=O)NCc4c(C)nn(C)c4C)c(Cl)c3N2)cc1 (stereo not drawn) | 5 | 44* | 36* | -19 | -11
Cc1[nH]c2ccccc2c1-c1nc2ccccc2[nH]1 | 4 | 30* | 11 | -7 | 7
Nc1ccc(O)cc1C(=O)OCC(=O)c1ccc(C2CCCCC2)cc1 | 2 | 30* | 71* | -9 | 49*
CC(=O)Nc1cc(OC(C)=O)c2nonc2c1OC(C)=O | 100* | 103* | 101* | 115* | 17
O=C1CCCN1c1ccc(S(=O)(=O)NCCOc2ccccc2)cc1 | 1 | 5 | 2 | -9 | 3
C[n+]1c2n(c3ccccc31)N=C(c1ccc(-c3ccccc3)cc1)CS2 | 16 | 71* | 99* | 18 | 0
CCCCc1cc(=O)oc2c(C)c(OCC(=O)NCC3CCC(C(=O)O)CC3)ccc12 (stereo not drawn) | 2 | · | · | -24 | ·
COc1ccc(C)cc1NC(=O)CSc1ccc(-c2ccco2)nn1 | 8 | · | · | -20 | ·
CC(C)CC(=O)Nc1nnc(SCC(=O)NC2CCCCC2)s1 | -3 | · | · | -38 | ·
Cc1cc(-c2csc(NC(=O)c3ccc(C#N)cc3)n2)c(C)n1Cc1ccco1 | 8 | 2 | 3 | -11 | 0
COc1cc(C2C3=C(Nc4ncnn42)c2ccccc2CC3)cc(OC)c1OC (stereo not drawn) | 96* | 90* | 93* | 78* | 95*
COc1ccc(Cn2c(O)c(C=Nc3ccccc3C(=O)O)c3ccccc3c2=O)cc1 | 2 | -2 | 4 | -45 | ·
Cc1cc(C(=O)NCC(c2ccco2)N(C)C)ccc1[N+](=O)[O-] (stereo not drawn) | -4 | · | · | -12 | ·
CCN(C(=O)CSc1nnc2c3ccccc3n(CC)c2n1)C1CCS(=O)(=O)C1 (stereo not drawn) | -2 | 10 | 2 | 6 | -11
COc1ccc(CNc2nc3ccccc3n2Cc2ccccc2)cc1OC | 3 | 6 | 1 | -7 | -9
CC#CC[N+](C)(C)CCCCCCCC | 8 | 63* | 66* | 27 | ·
CCN(CC)C(=O)C1CCCN(C(=O)c2cc(COc3cccc(OC)c3)on2)C1 (stereo not drawn) | -3 | · | · | -54 | ·
SMILES | IEC-6 cytotox | BaF3 tox | Ba/F3 V617F tox | KLF5 inhibitor | APP 5UTR inh
CC(Nc1cc(C)cc(C)c1)=[N+](C)CCNS(=O)(=O)c1ccc(Cl)cc1 | 2 | · | · | -38 | ·
COc1ccccc1-n1c(-c2ccc(Cl)cc2)c[nH]c1=S | -8 | 5 | -1 | -29 | 3
O=C1CN(C(=O)COC(=O)c2oc3ccccc3c2COc2ccccc2)c2ccccc2N1 | 0 | 2 | -3 | -2 | 45*
COc1cccc(/C=N/NC(=O)c2cc3cc([N+](=O)[O-])ccc3s2)c1O | 4 | 0 | -4 | -21 | 51*
NC(N)=NC(N)=Nc1ccc(SC(F)(F)F)cc1 | 35* | 67* | 75* | 12 | 16
Cc1ccoc1C(=O)Nc1ccc2ccccc2c1 | 6 | · | · | -48 | ·
Cc1cc(C)nc(NC(=O)c2ccc(COc3ccccc3Cl)cc2)c1 | 19 | 71* | 62* | 28 | 3
C#CC[N+](C)(C)CC#Cc1ccc(C)cc1 | -4 | 37* | 41* | 12 | -4
COc1ccc(Cl)cc1C(=O)NCC(c1ccco1)N(C)C (stereo not drawn) | 8 | · | · | 2 | ·
C/C(=N\Nc1nc(-c2ccccn2)nc2ccccc12)c1ccc(F)cc1 | 3 | 0 | 0 | 7 | ·
CN1CCN(CCCC(=O)c2ccc(F)cc2)CC1 | -2 | 92* | 1 | -7 | -3
CN(CC(=O)Nc1ccc(N2CCOCC2)cc1)CC(=O)Nc1ccc(Cl)cc1[N+](=O)[O-] | -4 | 6 | 3 | 4 | -7
Cc1ccc(C2(C)NC(=O)N(CC(=O)NC(C)c3ccccc3)C2=O)cc1 (stereo not drawn) | 5 | · | · | 10 | ·
Cc1ccc(NC(=O)COC(=O)C2CSC3(C)CCC(=O)N23)cc1S(=O)(=O)N1CCOCC1 (stereo not drawn) | -8 | 4 | 0 | -40 | 9
Cn1cc(CNCc2cn[nH]c2-c2ccc(F)cc2)c(-c2ccc3c(c2)OCCO3)n1 | 6 | 14 | 4 | -9 | -15
CCN(CC)c1nc(-c2cccc(OC)c2O)nc2ccccc12 | 2 | 4 | -2 | -5 | 52*
Cc1ccc(CN2C(=O)/C(=C\c3ccc(C(=O)NCc4cccnc4)cc3)Oc3ccccc32)cc1 | 0 | -2 | -4 | -14 | 72*
COC(=O)C1=C(N)Oc2cc(C)n(CC3CCCO3)c(=O)c2C1c1ccccc1OC (stereo not drawn) | 4 | 4 | 0 | -15 | 0
COc1ccc(-n2c(-c3ccc(Br)cc3)c[n+]3c2SC(C)C3)cc1 (stereo not drawn) | 5 | 67* | 76* | -25 | -37
Cc1ccc(-c2cn(-c3ccc(SC(F)F)cc3)c3[n+]2CCC3)cc1 | 3 | 66* | 67* | -9 | -9
N#Cc1c(NC(=O)c2ccccc2)sc2c1CCC2 | 14 | 28* | 37* | -148 | -109
CCOc1ccc(Cn2cc(F)c(=O)[nH]c2=O)cc1 | 0 | 0 | -2 | 7 | ·
Cc1onc(-c2ccccc2)c1C(=O)Nc1ccccc1N1CCOCC1 | -2 | 6 | 1 | -20 | -9
CCCCC(=O)Nc1cc(OCC)c(NC(=S)NC)cc1OCC | 2 | 62* | 24* | -25 | 0
COc1cc(OC)c(C2N(C)c3ccccc3N2C)cc1OC | -2 | 59* | 53* | 24 | -11
SMILES | IEC-6 cytotox | BaF3 tox | Ba/F3 V617F tox | KLF5 inhibitor | APP 5UTR inh
Oc1ccc(CN2CCN(c3ccccc3)CC2)c2cccnc12 | 0 | 5 | 0 | -1 | -7
CCNC(=S)NNC(=O)c1cccn(Cc2ccc(Cl)cc2Cl)c1=O | -8 | 6 | -2 | -18 | -6
CCn1cc(C(=O)NCc2ccc(Cl)cc2)c(=O)c2cc(S(=O)(=O)N(C)C)ccc21 | -8 | · | · | -15 | ·
O=C(CCc1ccccc1)Nc1cc(Cl)ccc1O | 0 | 29* | 23 | -24 | -10
NC(=O)COC(=O)c1ccccc1Nc1ccc(SC(F)F)cc1 | 16 | 2 | -4 | -41 | -6
CC1(C)OC(=O)C(=NNc2ccccc2)C(=O)O1 | 0 | 0 | -2 | 9 | 1
COc1ccc(Br)cc1C(C[N+](=O)[O-])c1c(N)n(C)c(=O)n(C)c1=O (stereo not drawn) | -2 | 36* | 66* | -38 | ·
Cn1cnc([N+](=O)[O-])c1S(=O)(=O)c1cccc(Cl)c1 | 68* | 102* | 86* | -4 | 9
CC1CCC(C(C)C)C(OC(=O)Cn2c(-c3ccc(F)cc3)[n+](C)c3ccccc32)C1 (stereo not drawn) | 5 | 82* | 98* | -9 | -3
